# Results from PubChem BioAssay (Tox21).
# A number with no mark means an inactive call. Activity calls are given as the source filed them. Calls follow the shape of the dose curve; as a rule, active = well fitted curve in the direction sought with a large enough effect in the repeat runs; inconclusive = weak or mixed curves; inactive = flat fitted curve, though single readings scatter.
# Assay: qHTS assay to test for compound auto fluorescence at 590 nm (red) in HepG2 cells (AID 720674)
# Settings: HepG2 autofluorescence, red 540/590 nm, 1 h; series mostly up to 91.3 µM; fluorescence, relative to Rose Bengal: at the top concentration
# Source text: U.S. Tox21 Program National Center for Advancing Translational Sciences [NCATS] NIH Chemical Genomics Center [NCGC] U.S. Environmental Protection Agency [EPA] National Institutes of Environmental Health Sciences [NIEHS] National Toxicology Program [NTP] U.S. Food and Drug Administration [FDA] Tox21 Assay Overview: Compound auto fluorescence often interferes with screening of the compound library against various biological targets and signaling pathways. Some of these compounds may have fluorophoric properties. Such properties may interfere with the assay outputs resulting in false positives and/or negatives. To decrease such complications and ensure the compound activities are relevant in terms of biological response, the Tox21 10K compound library was screened for auto fluorescence. From the fluorophores used as reporter signals in our screening assays, the auto fluorescence equivalencies of compounds against three fluorophores have been evaluated: Triamterene, Fluorescein and Rose Bengal sodium for blue, green and red fluorescence, respectively. The fluorescence intensities were measured using Excitation/Emission wavelengths at 405/460nm, 485/535nm and 540/590nm for blue, green and red labels, respectively. This assay includes the red fluorescence data.
# Tox21 Assay Protocol Summary: 2,000 HepG2 cells in 5 uL of culture medium (MEM containing 10% FBS) per well were dispensed into black wall/clear bottom 1536-well plates using a Multidrop Combi Dispenser (ThermoFisher Scientific, Waltham, MA). The assay plates were incubated overnight at 37 C to allow cell attachment to the well bottom, followed by the transfer of 23 nL compound or DMSO vehicle by a pintool work station (Kalypsys , San Diego, CA). After the assay plates were incubated for 1 hr at 37 C and 5% CO2, fluorescence intensities in the assay plates were measured by an Envision (PerkinElmer, Shelton, CT) plate reader using three labels for measuring blue, green and red fluorescence at […] 460, 535 and 590 nm respectively.
# % is scaled to controls: 0 for no effect and ±100 for the full control effect.
Structure (SMILES),"fluorescence, relative to Rose Bengal",outcome
CCO[Si](CCCN=C=O)(OCC)OCC,0.0171%,
Cc1ccc(N)cc1[N+](=O)[O-],-0.0617%,
CCCCCCCCCCCCCCC,0.0168%,
C=CCn1c(=O)n([C@@H]2O[C@H](CO)[C@@H](O)[C@H]2O)c2nc(N)[nH]c(=O)c21,0.343% [at 46 µM],
COc1cccc(Br)c1,0.184%,
CC(C)(C)CC(C)(C)N,0.101%,
COc1cc(C(=O)N2CCOCC2)cc(OC)c1OC,,inactive
Cc1nccn1CC1CCc2c(c3ccccc3n2C)C1=O (stereo not given),,inactive
CN(C)CCn1nnnc1SCC1=C(C(=O)O)N2C(=O)[C@@H](NC(=O)Cc3csc(N)n3)[C@H]2SC1,-0.434% [at 18.6 µM],
c1ccc2cnncc2c1,0.0365%,
CC(C)=CC(=O)O,0.343%,
CSc1ccc(C=O)cc1,-0.112%,
NS(=O)(=O)c1cc2c(cc1C(F)(F)F)NC(Cc1ccccc1)NS2(=O)=O (stereo not given),0.0251% [at 18.6 µM],
CCCCCCCCCCC1CO1 (stereo not given),-0.589%,
CC/C=C\CCCCO,0.0075%,
O=C(O)C(O)[C@H](O)[C@@H](O)[C@H](O)[C@H](O)CO (stereo not given in full),-0.12% [at 95.7 µM],
CCCCCN(CCCCC)C(=O)C(CCC(=O)O)NC(=O)c1ccc(Cl)c(Cl)c1 (stereo not given),0.088% [at 46 µM],
c1ccc(SCCSc2ccccc2)cc1,-0.139%,
CC(=O)CCc1ccc(O)cc1,0.0773%,
CC1=CC(=O)CCC1,-0.14%,

Structure (SMILES),"fluorescence, relative to Rose Bengal",outcome
CCCCOCC(C)OCC(C)O (stereo not given),-0.111% [at 95.7 µM],
Cc1onc(-c2ccccc2)c1-c1ccc(S(N)(=O)=O)cc1,0.0069% [at 46 µM],
CC(C=O)Cc1ccc(C(C)C)cc1 (stereo not given),-0.102%,
C1CCCCCCCCCCC1,-0.0148% [at 18.6 µM],
CCn1cc(C(=O)O)c(=O)c2cc(F)c(N3CCN(C)CC3)cc21,0.112% [at 46 µM],
Nc1nc(F)nc2c1ncn2[C@@H]1O[C@H](CO)[C@@H](O)[C@@H]1O,,inactive
NS(=O)(=O)c1cc2c(cc1Cl)NC(CSCc1ccccc1)=NS2(=O)=O,-0.338% [at 18.6 µM],
COC(=O)C1=C(C)NC(C)=C(C(=O)OCC(C)=O)C1c1ccccc1[N+](=O)[O-] (stereo not given),-0.615% [at 46 µM],
Cc1ccccc1C(=O)O,0.0858%,
CN(C)N=Nc1ccccc1,0.0603%,
OCC(CO)(CO)COCC(CO)(CO)CO,0.124%,
CC(C)[C@H](N)C(=O)OCCOCn1cnc2c(=O)[nH]c(N)nc21,-0.642% [at 46 µM],
C#CC(C)(O)CC(C)C (stereo not given),0.332%,
CCCc1ccccc1O,-0.233%,
CN1[C@@H]2CC[C@H]1CC(NC(=O)n1c(=O)[nH]c3ccccc31)C2 (stereo not given in full),-0.185% [at 46 µM],
O=C(O)c1ccccc1-c1ccc(C(F)(F)F)cc1,-0.411% [at 46 µM],
NC(=O)c1c(Cl)cccc1Cl,-0.009%,
N#CC1(O)CCCCC1,0.0024%,
CCCCCCCCC=O,0.0485%,
CC(C)N1C(=O)c2ccccc2C1=O,0.272%,
